Many of the other results were omitted from the sample, so hits are more common in it than they were.
AmpC no deterg = qHTS Inhibitors of AmpC Beta-Lactamase (assay without detergent); P00811; AmpC nitrocefin hydrolysis, absorbance 480 nm, 0.0001% Triton; Potency, µM (doses to about 57.1 µM), usual class: inhibitors; 330,000 compounds, 0.52% hits; AID 485341, 2010; further: nearly all actives have a fitted effect of over 20% in size
Target sequence (P00811 whole entry, looked up): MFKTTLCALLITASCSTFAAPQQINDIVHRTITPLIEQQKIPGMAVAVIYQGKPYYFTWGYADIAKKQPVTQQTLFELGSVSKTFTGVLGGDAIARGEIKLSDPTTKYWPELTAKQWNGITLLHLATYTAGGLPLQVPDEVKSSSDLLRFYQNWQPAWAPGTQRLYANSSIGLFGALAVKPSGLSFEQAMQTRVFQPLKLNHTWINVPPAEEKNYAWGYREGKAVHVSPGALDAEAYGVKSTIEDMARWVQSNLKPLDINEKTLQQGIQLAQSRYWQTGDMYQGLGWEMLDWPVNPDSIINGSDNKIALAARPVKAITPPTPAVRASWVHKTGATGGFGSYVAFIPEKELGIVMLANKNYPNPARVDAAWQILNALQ
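20 mM phosphate pH 7.0 + 0.01% (detergent screen) or 0.0001% Triton X-100; 5.3 nM AmpC reagent; cpd preinc 15 min RT; nitrocefin (800 uM stock) to start; A480 q20 s × 4 min; Activity was normalised to no-enzyme and no-compound control wells.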
SARS PLpro yeast = qHTS of Yeast-based Assay for SARS-CoV PLP; S. cerevisiae expressing SARS-CoV PLpro, growth rescue; Potency, µM (top dose mostly 32.9 µM), most hits filed as activators; 330,000 compounds, 0.19% hits; AID 485353, 2010; calls by dose curve; further: nearly all actives have a fitted effect of over 55% in size
Cycloheximide cs = Cycloheximide Counterscreen for Small Molecule Inhibitors of Shiga Toxin; cell reporter, cycloheximide protein synthesis inhibition counterscreen; max response, %; 300,000 compounds, 12% hits; AID 2314, 2010; in the data active means max response mostly above about 13%, no sharp cut-off; inactive means mostly below about 14%; further: read at 38.3 µM for the half of the compounds with a filed dose
AMA1-RON2 inh = qHTS for Inhibitors of AMA1-RON; Towards Development of Antimalarial Drug Lead: Primary Screen | Potency, µM (series often up to 58.2 µM), usual class: inhibitors | AlphaScreen AMA1-biotinylated RON2 peptide binding | Plasmodium falciparum AMA1 (3D7) - RON2 peptide interaction | AID 720542, 2013 | 360,000 compounds, 0.2% hits; further: nearly all actives have a fitted effect of over 45% in size
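AMA1 (3D7) with his tag at 25 nM final met compounds first, then biotinylated RON2 peptide at 25 nM; detection used donor plus acceptor beads, 10 µg/mL apiece, read by AlphaScreen after 30 min at room temperature.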
Shiga toxin inh = A qHTS for Small Molecule Inhibitors of Shiga Toxin; AID 2315, 2010; 290,000 compounds, 9.2% hits; Vero cells, Shiga toxin protein synthesis inhibition reporter; inhibition, % at 38.7 µM; in the data active means inhibition mostly above about 28%, no sharp cut-off; inactive means mostly below about 43%
AmpC inh detg = qHTS Inhibitors of AmpC Beta-Lactamase (assay with detergent); P00811; AmpC hydrolysis of nitrocefin, absorbance 480 nm, 0.01% Triton; Potency, µM (top dose mostly 114 µM), usual class: inhibitors; 370,000 compounds, 0.041% hits; further: nearly all actives have a fitted effect of over 25% in size
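20 mM phosphate pH 7.0 + 0.01% (detergent screen) or 0.0001% Triton X-100; 5.3 nM AmpC reagent; cpd preinc 15 min RT; nitrocefin (800 uM stock) to start; A480 q20 s × 4 min; Activity was normalised to no-enzyme and no-compound control wells.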
Of the large screens only hits and unclear results are named; the others gave an inactive call; ! = not confirmed by another sample. Unless noted, the call rests on the fitted dose curve; in most records, active means well fitted curve in the direction sought with a large enough effect; inconclusive means small, poorly fitted or top-dose-only effect, or another doubt; inactive means no such curve, though single readings can be large; an effect the other way counts as inactive or inconclusive.

C(=N\Nc1nc(N2CCCCC2)nc(N2CCCCC2)n1)/c1c[nH]c2ccccc12	none
O=C(O)c1ccccc1C(=O)N1CCN(Cc2ccc3c(c2)OCO3)CC1	none
COc1cc2c(cc1OC)C1(CCCC1)CNC2c1ccc([N+](=O)[O-])cc1 (stereo not drawn)	AmpC inh detg inconclusive
N#Cc1ccc(C(=O)Nc2nc3ccccc3[nH]2)cc1	Cycloheximide cs 34.8, Shiga toxin inh 58.9, AmpC inh detg inconclusive
O=C(CCCOc1ccccc1)N1CCCCC1	Cycloheximide cs 55
CCOC(=O)C1(Cc2cccc(Cl)c2)CCCN(C(=O)CCSC)C1 (stereo not drawn)	Cycloheximide cs 21.7
N#Cc1ccc(NC(=O)CN2C(=O)NC(Cc3ccccc3)C2=O)cc1 (stereo not drawn)	AmpC inh detg inconclusive
N/C(Cc1cccs1)=N\OC(=O)COc1ccc(Cl)cc1Cl	Cycloheximide cs 59, Shiga toxin inh 127
Cc1ccc(C(=O)Nc2ccc(N3CCOCC3)nc2)cc1	Cycloheximide cs 20, Shiga toxin inh 75
O=C(Nc1ccc2nc(N3CCOCC3)sc2c1)c1ccccc1	none (no result: Cycloheximide cs, Shiga toxin inh)
CNC(=O)c1ccc(OC2CSC2)cc1	AmpC inh detg inconclusive (no result: AmpC no deterg, SARS PLpro yeast)
C=CCOc1c2ccc(C(=O)NCc3ccccc3OC)cc2nn1C	AmpC inh detg inconclusive
Cc1ccc(/C=N/N2CCN(Cc3ccc(C)cc3)CC2)cc1	none
O=C(CN1CCCCC1)Nc1ccccc1	none
CCCOC(=O)Nc1cc(OC)ccc1[N+](=O)[O-]	Cycloheximide cs 25
Cc1cccc(C(=O)Nc2cccc(C(=O)N/N=C/c3cccc(C)n3)c2)c1	none
CCn1nc(C(=O)OCC(=O)Nc2nc(-c3ccc(OC)cc3)cs2)c2ccccc2c1=O	Cycloheximide cs 46, Shiga toxin inh 50
CCOc1ccccc1N1Cc2cc(C)c(C)cc2C1	AmpC inh detg inconclusive
COc1ccc(CN(C(=O)c2ccc(C)cc2)c2cccc(N)c2)cc1	none (no result: Cycloheximide cs, Shiga toxin inh)
O=C(CSCc1ccccc1)Nc1ccc(F)cc1F	Cycloheximide cs 21, Shiga toxin inh 49
Cc1ccccc1OCCn1c(C)nc2ccccc21	none (no result: Shiga toxin inh)
COc1ccc(-c2cc3nc[nH]c(=O)c3s2)cc1	Cycloheximide cs 35
CCN(CC)CCn1c(NCc2ccco2)nc2ccccc21	AmpC inh detg inconclusive
Cc1c(C(=O)NCc2cccs2)oc2ccc(S(=O)(=O)N3CCOCC3)cc12	none
c1ccc(-c2cc(N3CCCCC3)ncn2)cc1	Cycloheximide cs 41, Shiga toxin inh 62
CCc1sc(C(=O)Nc2cccc(C(C)=O)c2)cc1C	Cycloheximide cs 28, AmpC inh detg inconclusive
NNC(=O)CN1CCCc2ccccc21	Cycloheximide cs 69, Shiga toxin inh 92
O=[N+]([O-])c1ccccc1NCCNS(=O)(=O)c1ccc(Cl)cc1	none
O=C(O)c1ccc(/C=N/NC(=O)c2cc3ccccc3cc2O)cc1	none (no result: Cycloheximide cs, Shiga toxin inh, AmpC inh detg)
CSc1nnc(N2C(=O)C(O)=C(C(=O)c3ccco3)C2c2cccc(Cl)c2)s1 (stereo not drawn)	Cycloheximide cs 34
CC(=O)Nc1cccc(-c2ccnc3c2CC(C(=O)NCC2CC2)O3)c1 (stereo not drawn)	none (no result: AmpC no deterg, SARS PLpro yeast, Cycloheximide cs, Shiga toxin inh, AmpC inh detg)
N#C/C(=C(/O)COc1ccccc1)c1nc2ccccc2s1	AmpC inh detg inconclusive (no result: SARS PLpro yeast)
O=C(COC(=O)c1ccccc1Nc1ccccc1)c1ccccc1	Cycloheximide cs 30
CCOc1nc(Nc2ccccc2F)nc(OCC)n1	Cycloheximide cs 20
CC12CCC(C(=O)O)(C/C1=N\O)C2(C)C (stereo not drawn)	SARS PLpro yeast 11.2µM!
O=c1cc(CO)oc(CN2CCN(CCO)CC2)c1O	none
Cc1nc(-c2ccccc2)nc2sc(C(=O)c3ccc(F)cc3)c(N)c12	none
Cc1cn([C@H]2C[C@H](O)[C@@H](CNS(=O)(=O)c3ccc(NS(=O)(=O)N(C)C)cc3)O2)c(=O)[nH]c1=O	none (no result: AmpC no deterg, SARS PLpro yeast, Cycloheximide cs, Shiga toxin inh, AmpC inh detg)
CCOC(=O)C1=C(N)OC2=C(C(=O)CCC2)C1c1cccs1 (stereo not drawn)	none
CC(=O)Nc1ccc(S(=O)(=O)Nc2nc3ccccc3nc2Sc2nncn2C)cc1	Cycloheximide cs 25.7, Shiga toxin inh 116.5, AmpC inh detg inconclusive
C=CCNC(=S)/N=c1/scc(C)n1C	Cycloheximide cs 19.0
Cc1[nH]n(-c2ccccc2)c(=O)c1N=Nc1ccc(F)cc1	Cycloheximide cs 13
O=c1cc(N2CCCCC2)c2ccccc2o1	none
O=C(CCN1CCCCC1)c1ccc2c(c1)OCCO2	none
O=C(Nc1ccc2nc(SCc3ccccc3)sc2c1)c1ccccc1F	none (no result: AmpC no deterg, SARS PLpro yeast, Cycloheximide cs, AMA1-RON2 inh, Shiga toxin inh)
CCOC(=O)Cc1nnc(NC(=O)CSc2ccc(C)cc2)s1	none
CCC(C)(C)NC(=O)C(c1ccc(OC)cc1)N(C(=O)CCC(=O)Nc1cc(C)on1)C(C)(C)C (stereo not drawn)	none
N#C/C(=C\c1ccccc1O)C(=O)Nc1cccnc1	Cycloheximide cs 46.0, Shiga toxin inh 57.2
Oc1cccc(N2Cc3ccccc3C2)c1	Shiga toxin inh 31
O=C(NCc1cccs1)c1ccccc1F	Cycloheximide cs 12
CC1CCN(CCOCCOc2ccc(Cl)cc2Br)CC1	none
CCn1c(C)nc2cc(C(=O)OCCC(F)(F)F)ccc21	Cycloheximide cs 29, Shiga toxin inh 86
O=C(Nc1ccc(Cl)cc1)OCc1cncs1	Cycloheximide cs 60.1, Shiga toxin inh 120.5
Nc1nc(-c2ccc(F)cc2)cs1	none
O=C(CNS(=O)(=O)N1CCOCC1)N/N=C/c1cccnc1	none
CN(c1ccc(C(=O)NCCCn2ccnc2)cc1)S(C)(=O)=O	none
C/C(=N\NC(=O)c1cc(Br)ccc1O)c1cccs1	Cycloheximide cs 37, Shiga toxin inh 126
Cc1cc(C(=O)NN=C2CCCCCC2)c(C)o1	Cycloheximide cs 25, Shiga toxin inh 52
COc1cccc(-c2cc(C(=O)N3CCc4ccccc4C3)no2)c1	Cycloheximide cs 17.1
O=c1oc(-c2ccccc2F)nc2scc(-c3ccccc3)c12	Cycloheximide cs 21, Shiga toxin inh 32
Cc1ccc(NC(=O)COC(=O)c2ccccc2Nc2ccccc2)cc1	AmpC no deterg 25µM
CN(C)S(=O)(=O)Oc1ccsc1C(=O)Nc1ccc(C(F)(F)F)cc1	none
CC(=O)c1c(C)[nH]c(C(=O)CSc2nc3ccccc3n2C)c1C	none
O=C(NNC(=O)c1ccccc1Cl)c1ccccc1Cl	Cycloheximide cs 18
CN(C)CCCN(C(=O)c1ccc2c(c1)CCCC2)c1nc2c(F)cccc2s1	Cycloheximide cs 17, AMA1-RON2 inh inconclusive, Shiga toxin inh 24
CC1(C(=O)NC2CCCCC2)CCC(=O)N1Cc1cccnc1 (stereo not drawn)	AmpC inh detg inconclusive
Cc1nnc(C)n1/N=C/c1ccc2c(c1)OCCO2	AmpC inh detg inconclusive
CC(C)NC(=O)C1C(c2ccc(C(F)(F)F)cc2)=Nc2ccccc2N1C(=O)c1cccc2ccccc12 (stereo not drawn)	none (no result: AmpC no deterg, SARS PLpro yeast, Cycloheximide cs, Shiga toxin inh, AmpC inh detg)

Screens deposited in PubChem by National Center for Advancing Translational Sciences (NCATS).
